# Active and inactive are the calls of the source. Unless noted, how the calls were made is not given here.
# Assays:
# [1] = A549 cell viability effects, profiling panel, calcein-AM fluorescence, 48 h, basal (AID 1162); details: higher = more signal; further: test concentration not given here
# [2] = adipocyte viability effects, profiling panel, cell-based, 3T3-L1 adipocytes, calcein-AM fluorescence, 48 h, basal (AID 1163); details: 3T3-L1 adipocytes viability, higher = more signal; further: test concentration not given here
# [3] = HepG2 cell viability effects, profiling panel, calcein-AM fluorescence, 48 h, basal (AID 1164); details: higher = more signal; further: test concentration not given here
# [4] = MM1S cell viability effects, profiling panel, calcein-AM fluorescence, 48 h, basal (AID 1165); details: higher = more signal;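 further: viability of MM1S multiple myeloma cells under basal unstimulated conditions; test concentration not given here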
# [5] = basal RPMI8226 viability, no added stimulus, profiling panel, cell-based, calcein-AM fluorescence, 48 h, PK04 Diversity Set (AID 1166); details: RPMI8226 myeloma viability, higher = more signal;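 further: cells grown under basal conditions without added stimulus; test concentration not given here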
# [6] = basal HepG2 mitochondrial membrane potential changes, profiling panel, cell-based, JC-1 fluorescence, 24 h, 100 nL compound (AID 1167); details: higher = more signal; further: test concentration not given here
# [7] = basal 3T3-L1 adipocyte mitochondrial potential changes, profiling panel, cell-based, JC-1 fluorescence, 3T3-L1 adipocytes, 24 h, 100 nL compound (AID 1168); details: JC-1 mitochondrial fluorescence, higher = more signal, called active from +8 up or from −8 down; further: test concentration not given here
# [8] = basal RPMI8226 mitochondrial membrane potential changes, profiling panel, cell-based, JC-1 fluorescence, 24 h, 100 nL compound (AID 1169); details: RPMI8226 myeloma, JC-1 mitochondrial potential fluorescence, higher = more signal; further: test concentration not given here
# [9] = basal MM1S mitochondrial membrane potential changes, profiling panel, cell-based, JC-1 fluorescence, 24 h, 100 nL compound (AID 1170); details: higher = more signal; further: test concentration not given here
# [10] = A549 lung cancer cell viability effects, profiling panel, resazurin fluorescence, 24 h, PK04 Diversity Set (AID 1171); details: higher = more signal, called active from +8 up or from −8 down; further: test concentration not given here
# [11] = HepG2 liver cancer cell viability effects, profiling panel, resazurin fluorescence, 24 h, PK04 Diversity Set (AID 1172); details: higher = more signal; further: test concentration not given here
# [12] = basal S. cerevisiae growth modulation, no modifier, primary screen, OD600, strain BY4716, 24 h, basal condition (AID 1173); details: OD600, 24 h, higher = more signal, called active from +8 up or from −8 down
# [13] = MM1S myeloma cell viability, profiling panel, resazurin fluorescence, basal, 24 h, PK04 Diversity Set (AID 1174); details: higher = more signal, called active from +8 up or from −8 down;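 further: MM1S multiple myeloma cell line; test concentration not given here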
# [14] = target: Dihydroorotate dehydrogenase (quinone), mitochondrial (Plasmodium falciparum (isolate 3D7)) (UniProt Q08210); experiment: PfDHODH enzyme inhibitors, primary screen, biochemical, C-terminal His tag, absorbance 600 nm (AID 1175); details: DCIP absorbance 600 nm, higher = more signal, called active from +8 up or from −8 down;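 further: recombinant parasite enzyme with a five histidine tag at its C terminus; test concentration not given here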
# [15] = P. aeruginosa biofilm formation inhibitors, primary screen, strain PAO1, LB-PBS medium, absorbance 600 nm (AID 1176); further: test concentration not given here; details: P. aeruginosa PAO1 growth/biofilm, A600, 12 h; higher = more signal
# [16] = S. cerevisiae RM11-1a growth modifiers, primary screen, strain RM11-1a, OD600, basal, 24 h (AID 1177); details: OD600, 24 h, higher = more signal, called active from +8 up or from −8 down;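 further: cultures grown under basal conditions with no added stressor; test concentration not given here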
# [17] = E. coli acrAB mutant growth effects, primary screen, E. coli filamentation inducers, strain DRC39, OD650, 24 h (AID 1178); details: higher = more signal, called active from +8 up or from −8 down;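 further: growth measured as culture turbidity by optical density at 650 nm; test concentration not given here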
# [18] = E. coli acrAB mutant growth effects, primary screen, E. coli filamentation inducers, strain DRC39, OD650, 48 h (AID 1179);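 further: screen aims at cell division blockers that make cells filament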; details: E. coli DRC39 delta-acrAB growth, higher = more signal, called active from +8 up or from −8 down
# [19] = RPMI8226 myeloma cell viability, profiling panel, resazurin fluorescence, basal, 24 h, PK04 Diversity Set (AID 1180); details: higher = more signal;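 further: RPMI8826 multiple myeloma cell line at 5000 cells per well; test concentration not given here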
# [20] = target: E3 ubiquitin-protein ligase XIAP (Homo sapiens) (UniProt P98170); experiment: XIAP binders, primary screen, biophysical, small-molecule microarray, fluorescence 635 nm (AID 1181); details: small-molecule microarray binding, higher = more signal;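 further: score merges 667 nm emission and signal to noise over triplicate slides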
# E3 ubiquitin-protein ligase XIAP (Homo sapiens), sequence (P98170 whole entry, looked up): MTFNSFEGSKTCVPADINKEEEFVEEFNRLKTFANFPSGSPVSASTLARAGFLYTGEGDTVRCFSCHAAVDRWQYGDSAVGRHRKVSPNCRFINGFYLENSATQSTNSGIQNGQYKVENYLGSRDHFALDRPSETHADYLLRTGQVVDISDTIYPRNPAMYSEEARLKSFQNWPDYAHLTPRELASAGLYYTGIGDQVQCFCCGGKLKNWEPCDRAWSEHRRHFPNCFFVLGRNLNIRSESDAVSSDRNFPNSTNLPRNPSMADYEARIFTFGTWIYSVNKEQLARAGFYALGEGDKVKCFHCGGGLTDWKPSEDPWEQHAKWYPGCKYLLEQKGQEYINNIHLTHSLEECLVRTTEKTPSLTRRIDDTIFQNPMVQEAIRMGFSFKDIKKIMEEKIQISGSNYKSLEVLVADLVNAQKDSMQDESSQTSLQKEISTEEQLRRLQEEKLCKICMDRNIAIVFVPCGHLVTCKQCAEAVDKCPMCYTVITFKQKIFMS
# Dihydroorotate dehydrogenase (quinone), mitochondrial (Plasmodium falciparum (isolate 3D7)), sequence (Q08210 whole entry, looked up): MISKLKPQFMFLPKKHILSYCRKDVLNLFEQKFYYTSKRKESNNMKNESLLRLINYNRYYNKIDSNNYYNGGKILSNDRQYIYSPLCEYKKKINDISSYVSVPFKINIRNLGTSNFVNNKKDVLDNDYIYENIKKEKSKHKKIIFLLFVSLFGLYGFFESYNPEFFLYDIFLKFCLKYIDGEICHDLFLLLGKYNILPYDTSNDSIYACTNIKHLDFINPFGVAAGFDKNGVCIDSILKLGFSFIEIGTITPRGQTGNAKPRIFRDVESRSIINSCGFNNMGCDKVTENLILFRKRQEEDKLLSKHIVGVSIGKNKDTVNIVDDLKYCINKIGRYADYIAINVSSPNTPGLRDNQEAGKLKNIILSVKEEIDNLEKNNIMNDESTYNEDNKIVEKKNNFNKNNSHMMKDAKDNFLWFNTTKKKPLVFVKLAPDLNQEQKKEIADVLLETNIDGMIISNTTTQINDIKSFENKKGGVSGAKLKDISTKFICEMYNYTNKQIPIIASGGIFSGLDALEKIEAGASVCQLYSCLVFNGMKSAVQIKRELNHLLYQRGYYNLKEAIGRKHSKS
Structure (SMILES),z-score [1],z-score [2],z-score [3],z-score [4],z-score [5],z-score [6],z-score [7],z-score [8],z-score [9],z-score [10],z-score [11],z-score [12],z-score [13],composite z-score [14],z-score [15],z-score [16],z-score [17],z-score [18],z-score [19],composite z-score [20]
[N-]=[N+]=Nc1ccccc1C[C@]1(C(=O)N2CCCCC2)COC(c2ccc(OCCCO)cc2)=N1,-0.611,0.761,-0.328,-3.52,-4.33,-0.676,0.00722 (inactive),-1.3,-2.03,1.85 (inactive),0.508,-1.44 (inactive),-0.823 (inactive),1.78 (inactive),-0.248 (inactive),0.266 (inactive),1.18 (inactive),0.344 (inactive),0.552,0.054
NCCCCCNC(=O)[C@H]1C[C@H]2C(=O)N[C@@H](Cc3ccccc3)C(=O)N2[C@H]1c1cccc(OCCO)c1,1.15,-0.14,1.19,0.079,0.226,0.96,-0.67 (inactive),-0.288,0.948,1.35 (inactive),0.391,-1.84 (inactive),1.04 (inactive),0.884 (inactive),0.022 (inactive),-0.439 (inactive),-0.154 (inactive),0.496 (inactive),0.953,-0.0599
C=C(CCCC)/C(=C/C[C@H](OC(C)=O)c1ccc(OCCO)cc1)c1cnc2ccccc2c1,-0.138,0.0248,-0.257,-2.17,-0.861,1.91,-1.26 (inactive),-0.108,-0.552,1.24 (inactive),0.846,-0.0576 (inactive),-1.42 (inactive),-3.75 (inactive),0.403 (inactive),-0.476 (inactive),0.187 (inactive),0.225 (inactive),0.228,-0.312
COCCOC(=O)N1C(=O)[C@@]2(c3cc(C#CC4=CCCCC4)ccc31)[C@H](C(N)=O)[C@H]1C(=O)O[C@H](c3ccccc3)[C@H](c3ccccc3)N1[C@@H]2c1ccc(O)cc1,0.282,0.326,0.581,-3.07,-4.54,-1.89,1.1 (inactive),-1.22,-0.992,-1.77 (inactive),-0.495,-0.268 (inactive),-2.03 (inactive),-1.37 (inactive),1.37 (inactive),-1.07 (inactive),0.273 (inactive),1.03 (inactive),-4.15,-0.223
OCC1C=C(/C=C/c2ccccc2)CN1Cc1ccccc1Br (stereo not given),-0.58,1.21,0.0668,-3.2,-3.64,1.35,0.401 (inactive),-0.923,-1.87,-0.535 (inactive),0.233,-9.92 (active),-0.813 (inactive),-0.0313 (inactive),-0.0461 (inactive),-0.877 (inactive),1.79 (inactive),0.183 (inactive),-0.589,-0.122
[N-]=[N+]=NCc1ccccc1C[C@@]1(C(=O)NCC(O)CO)N=C(c2ccc(OCCCO)cc2)O[C@@H]1c1ccccc1 (stereo not given in full),-1.64,0.195,-3.17,-3.22,-1.82,-2.54,1.67 (inactive),-1.12,-0.123,-1.01 (inactive),-1.07,-2.07 (inactive),-0.243 (inactive),-0.0675 (inactive),0.466 (inactive),0.355 (inactive),1.39 (inactive),0.322 (inactive),-0.645,0.19
C=CCN1Cc2ccccc2[C@@H]2OC(c3ccc(OCCCO)cc3)=N[C@]2(CCS(=O)(=O)c2ccccc2)C1=O,-0.251,0.771,0.574,-1.12,-0.664,-0.187,-0.303 (inactive),-1.06,-0.181,0.315 (inactive),0.277,1.28 (inactive),-0.751 (inactive),0.651 (inactive),1.4 (inactive),1.38 (inactive),0.61 (inactive),0.713 (inactive),-0.764,-0.123
O=C(CS)NCCCCCNC(=O)[C@H]1C[C@H]2C(=O)NCC(=O)N2[C@H]1c1ccc(O)cc1,0.67,0.537,-0.815,0.0607,-0.261,-0.557,0.185 (inactive),0.415,-0.167,0.847 (inactive),1.33,-0.208 (inactive),1.5 (inactive),-0.522 (inactive),-0.832 (inactive),-1.3 (inactive),0.268 (inactive),0.0249 (inactive),1.21,0.0621

# Source: PubChem BioAssay
